Columns and labels:
[1] = target: Bromodomain-containing protein 4 (Homo sapiens) (UniProt O60885); conditions: Compound concentration 20.0 uM, Protein concentration 2.0 uM, Result type QC Liability
[2] = target: T1, Transcription intermediary factor 1-alpha (Homo sapiens) (UniProt O15164); conditions: Compound concentration 20.0 uM, Protein concentration 2.0 uM, Result type QC Liability
T1 sequence (whole entry): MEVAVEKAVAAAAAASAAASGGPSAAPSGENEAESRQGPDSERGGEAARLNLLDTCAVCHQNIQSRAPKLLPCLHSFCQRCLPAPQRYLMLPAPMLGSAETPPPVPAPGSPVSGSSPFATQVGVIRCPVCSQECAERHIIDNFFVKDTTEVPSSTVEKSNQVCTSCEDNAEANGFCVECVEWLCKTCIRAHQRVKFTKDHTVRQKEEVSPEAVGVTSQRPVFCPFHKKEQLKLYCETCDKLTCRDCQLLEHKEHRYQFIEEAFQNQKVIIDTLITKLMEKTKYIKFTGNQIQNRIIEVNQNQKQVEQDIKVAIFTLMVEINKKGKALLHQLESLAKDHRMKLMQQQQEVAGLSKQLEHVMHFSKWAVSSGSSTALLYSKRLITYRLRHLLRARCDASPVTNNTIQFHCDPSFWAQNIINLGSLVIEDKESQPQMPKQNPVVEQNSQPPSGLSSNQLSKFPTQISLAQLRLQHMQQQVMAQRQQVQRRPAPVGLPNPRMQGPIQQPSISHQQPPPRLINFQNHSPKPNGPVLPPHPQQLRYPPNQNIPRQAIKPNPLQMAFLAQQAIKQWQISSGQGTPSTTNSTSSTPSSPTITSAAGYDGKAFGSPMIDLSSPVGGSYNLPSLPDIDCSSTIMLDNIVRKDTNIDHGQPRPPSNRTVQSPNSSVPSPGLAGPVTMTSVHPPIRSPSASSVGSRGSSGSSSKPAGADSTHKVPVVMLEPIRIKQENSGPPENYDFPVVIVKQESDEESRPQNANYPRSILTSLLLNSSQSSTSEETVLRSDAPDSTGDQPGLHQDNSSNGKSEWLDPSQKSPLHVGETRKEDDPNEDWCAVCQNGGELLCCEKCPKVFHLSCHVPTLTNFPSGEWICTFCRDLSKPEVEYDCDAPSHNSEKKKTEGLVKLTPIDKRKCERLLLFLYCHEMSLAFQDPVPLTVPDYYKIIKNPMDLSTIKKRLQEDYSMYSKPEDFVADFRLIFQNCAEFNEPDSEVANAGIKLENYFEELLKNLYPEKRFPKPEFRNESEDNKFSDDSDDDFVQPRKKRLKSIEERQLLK

SMILES | ΔTm [1] | ΔTm [2]
OC(c1ccc(-c2ccc(CN3CCN(Cc4ccncc4)CC3)cc2)c(F)c1)(C(F)(F)F)C(F)(F)F | -1.34 °C | -2.91 °C
O=C(O)C[C@H]1CC[C@H](c2ccc(NC(=O)c3nnc(Nc4ccc(F)c(F)c4)o3)cc2)CC1 | -0.2 °C | 0.52 °C
COc1ccc(-c2csc(NC(=O)[C@H]3CCCCN3S(=O)(=O)c3ccc(C)cc3)n2)cc1 | 3.35 °C | -0.04 °C
COc1ccc(S(=O)(=O)N2CCOCC2)cc1Nc1ccc2c(n1)N(C1CCN(C)CC1)[C@H](C)C(=O)N2C | -8.74 °C | -1.33 °C
C/C(=C\C(=O)Nc1ccccc1C(=O)O)c1ccc2ccccc2c1 | -0.82 °C | 0.61 °C
Nc1ncnc2c1c(COc1cccc(Cl)c1)nn2C1CCOCC1 | -0.35 °C | -2.38 °C
C=CC1C[C@]1(NC(=O)[C@@H]1C[C@@H](Oc2cc(-c3csc(NC(=O)C(C)C)n3)nc3c(Br)c(OC)ccc23)CN1C(=O)[C@@H](NC(=O)OC1CCCC1)C(C)(C)C)C(=O)O (stereo not given in full) | 1.06 °C | 2.85 °C
CC(=O)c1ccc2c(c1)/C(=C(/Nc1cccc(C#N)c1)c1ccc3c(c1)OCCO3)C(=O)N2 | -1.21 °C | -2.47 °C
Cn1nc(-c2ccc(C(N)=O)cc2)c2ccccc2c1=O | 0.79 °C | 0.31 °C
COc1cccc(-c2c(C)c(Cc3c(F)cccc3C(F)(F)F)c3n(c2=O)[C@@H]([C@@H](N)c2ccccc2)CS3)c1F | -3.06 °C | 0.28 °C
Cn1cc(Nc2nccc(N3CC4CCC(C3)N4C(=O)[C@@H]3CC3(F)F)n2)cn1 | -1.13 °C | -1.71 °C
CCOC(=O)CS(=O)(=O)c1ccc([C@@H](CO)NC(=O)c2cc3c(Cl)c(Cl)c(C)cc3n2C)cc1 | -3.35 °C | -0.06 °C
O=C(O)[C@]1(Cc2cccc(Nc3nccs3)n2)CC[C@@H](Oc2cccc(Cl)c2F)CC1 | 0 °C | -1.24 °C
CN1CC(=O)N(C)c2cnc(Nc3ccc(NC(=O)Nc4cccc(C(=O)O)c4)cc3)nc21 | 0.02 °C | -0.69 °C
COc1cc(Cl)c(C(=O)N[C@@H](CN[C@H]2CC[C@@H](N)CC2)Cc2ccc(C#N)cc2)cc1-c1ccc(CN[C@H](C)c2ccc(C)cc2)o1 | -1.12 °C | -2.42 °C
CC(C)NC(=O)[C@H]1CCC[C@H]1Nc1nc(Nc2ccc(CN(C)C)cc2)ncc1Br | -3.19 °C | -4.42 °C
Cc1cc(C)nc(Nc2ncc(C(=O)NCCc3c(C)[nH]c4ccccc34)cn2)c1 | -0.8 °C | -1.3 °C
CC[C@H](NC(=O)[C@H](C)NC)C(=O)N1C[C@@H](O)C[C@H]1Cc1c(-c2[nH]c3cc(F)ccc3c2C[C@@H]2C[C@H](O)CN2C(=O)[C@H](CC)NC(=O)[C@H](C)NC)[nH]c2cc(F)ccc12 | -3.47 °C | -3.97 °C
Cc1cc(CN)cc(C)c1-c1ncn(C)c1-c1cncn1C | -1.42 °C | 0.01 °C
COc1cccc(CNc2ccc(S(=O)(=O)Nc3nc4ccccc4s3)cc2)c1O | 0.58 °C | 0.53 °C
COc1cc(N[C@@H]2CCCC[C@]2(O)C(F)(F)F)ccc1F | -2.92 °C | -2.59 °C
Cc1ccc(-c2cn3nc(C(=O)NC4(c5ccc(F)cc5)CN(C)C4)c(C(C)C)c3c(=O)[nH]2)cc1C | -24.1 °C | 0.46 °C
CC1CCN(C(=O)[C@H](CCn2cccc2C#N)NS(=O)(=O)c2cccc3[nH]ccc23)CC1 | 0.4 °C | 0.4 °C
O=C(O)c1cccc(C2=C(c3cc(Cl)ccc3OCc3ccc(F)cc3F)CCC2)n1 | -0.65 °C | -2.91 °C
Cn1ccc(Cn2cnc(-c3ccc(F)cc3)c2-c2ccnc3[nH]ccc23)n1 | -1.68 °C | -3.2 °C

SMILES | ΔTm [1] | ΔTm [2]
Cc1nc(Nc2cnn(C3CCNCC3)c2)nc2c1N(C)C(=O)c1cc3ccccc3cc1N2C | -2.15 °C | -2.83 °C
N#CN1CC[C@H](C(=O)Nc2nc3c(s2)CN(C(=O)CN=[N+]=[N-])CC3)C1 | -0.19 °C | -1.13 °C
O=C(NCCN1CCOCC1)c1ccc2nn(CCOc3ccc(Cl)cc3)cc2c1 | 0.04 °C | 0.35 °C
CSc1ccc(C[C@@H](C)C(=O)O)cc1Nc1nc(N2CC[C@H](N(C)C)C2)cc(C(F)F)c1C#N | 0.52 °C | 0.57 °C
COc1cc(N2CCN(C)CC2)ccc1Nc1ncc2c(n1)N(C)c1ccccc1C(=O)N2CC(F)(F)F | -1.21 °C | -2.27 °C
COc1cc(-c2cncc(-c3cnn(C4CCNCC4)c3)c2)cc(OC)c1OC | 0.84 °C | -1.81 °C
Cc1cccc(CC(=O)N2CCc3c2ccc(-c2cn(C)c4ncnc(N)c24)c3F)n1 | -0.38 °C | -2.22 °C
C[C@@H]1CC(=O)N(C2CC2)N=C1c1ccc(NC(=O)N2Cc3ccncc3C2)cc1 | -0.04 °C | 0.48 °C
C=CC[C@@H]1/C=C(\C)C[C@H](C)C[C@H](OC)[C@H]2O[C@@](O)(C(=O)C(=O)N3CCCC[C@H]3C(=O)O[C@H](/C(C)=C/[C@@H]3CC[C@@H](O)[C@H](OC)C3)[C@H](C)[C@@H](O)CC1=O)[C@H](C)C[C@@H]2OC | -1.85 °C | -0.9 °C
CC(C)(O)c1coc(S(=O)(=O)NC(=O)Nc2c3c(cc4c2CCC4)CCC3)c1 | -0.92 °C | -0.55 °C
CN[C@@H](C)C(=O)N[C@H](C(=O)N1CCC[C@H]1C(=O)N[C@@H]1CCCc2ccccc21)C1CCCCC1 | -2.83 °C | -1.41 °C
CCn1c(CNC(=O)c2nc(Cl)cnc2N)[n+](CC)c2ccc(C(=O)N(C)CCN(C)C)cc21 | -0.61 °C | 0.2 °C
O=C(NCCS(=O)(=O)c1ccc(C(F)(F)F)cn1)c1ccc(Cl)cc1 | -3.11 °C | -2.42 °C
COc1cc(C(=O)NC2CCN(C)CC2)ccc1Nc1ncc(C(F)(F)F)c(NCc2ccc(C)cc2N(C)S(C)(=O)=O)n1 | -2.71 °C | -3.38 °C
O=C(O)c1cc(-c2ccccc2)ccc1O | -1.31 °C | -1.78 °C
CC(=O)O[C@H]1C(=O)[C@@]2(C)[C@H]([C@H](OC(=O)c3ccccc3)[C@]3(O)C[C@H](OC(=O)[C@H](O)[C@@H](NC(=O)c4ccccc4)c4ccccc4)C(C)=C1C3(C)C)[C@]1(OC(C)=O)CO[C@@H]1C[C@@H]2O | -0.05 °C | -0.24 °C
Cn1nc(C(=O)NCc2ccc(C(=O)O)cc2)cc1-c1ccc2[nH]ccc2c1 | -0.1 °C | 0.43 °C
COc1cc2nc(C)nc(N[C@H](C)c3cc(N)cc(C(F)(F)F)c3)c2cc1O[C@H]1CCOC1 | 0 °C | 0.8 °C
COc1ccc(S(=O)(=O)N2CCOCC2)cc1Nc1ccc2c(n1)N(C1CCOCC1)[C@H](C)C(=O)N2C | 5.07 °C | -1.05 °C
N#Cc1ccc(C#CC[C@@H](C#N)NC(=O)[C@@H]2CCCCN2)cc1F | -1.93 °C | 0.36 °C
COc1ccc(F)c(F)c1C(=O)c1cnc(NC2CCN(S(C)(=O)=O)CC2)nc1N | 0.74 °C | -1.4 °C
O=C(Nc1ccc(C(O)(C(F)(F)F)C(F)(F)F)cc1)c1ccc(C(F)(F)F)cc1 | -1.03 °C | -0.53 °C
COc1cc(Nc2cnc(C#N)c(O[C@H](C)CN(C)C)n2)ncc1-c1cnn(C)c1 | -1.55 °C | -2.76 °C
CCc1nc(C2CCC2)n2nc(-c3ccccc3)[nH]c(=O)c12 | 0.07 °C | 0.37 °C
CC(C)(C)c1cnc(CSc2cnc(NC(=O)C3CCN(CC(=O)NCCOCCOCCOCCNc4cccc5c4C(=O)N(C4CCC(=O)NC4=O)C5=O)CC3)s2)o1 (stereo not given) | -1.66 °C | -1.74 °C

— ChEMBL document CHEMBL5308504, “Tm Shift (DSF) assay results for EUbOPEN Chemogenomics Library” (2023)
